Data reported in PubChem BioAssay (NCATS).
Results filed as inconclusive are left out. A call without a number means that no potency is given here. Active and inactive are the calls of the source. Calls come from the whole dose curve; as a rule, active = well fitted inhibition curve with a large enough effect; inconclusive = small, poorly fitted or top-dose-only effect; inactive = no such curve, though single readings can be large or run the other way.

system: Zika virus NS2B-NS3 protease (unlinked); assay: Optimization of GU AMC qHTS for Zika virus inhibitors: Unlinked NS2B-NS3 protease assay (AID 1347151); conditions: recombinant ZIKV NS2B-NS3 protease, fluorogenic AMC substrate; series mostly up to 52.5 µM; note: nearly all actives have a fitted effect of over 80% in size
In short: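 Unlinked protease (25 nM final); buffer 10 mM Tris-HCl pH 8.0 + 0.01% Tween 20; AMC substrate; 15 min RT, dark; Δfluorescence normalized to no-inhibitor/no-enzyme controls; 4-parameter Hill fit.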
Potency is the fitted concentration of half-maximal effect.

Row | Structure (SMILES) | Potency
1 | CC(CN(C)C)CN1c2ccccc2CCc2ccccc21 (stereo not drawn) | inactive
2 | CCN(CC)CCCC(C)Nc1c2ccc(Cl)cc2nc2ccc(OC)cc12 (stereo not drawn) | 23.8 µM (active)
3 | COC(=O)C1=C(C)NC(C)=C(C(=O)OC)C1c1ccccc1[N+](=O)[O-] | inactive
4 | NC1[C@H]2CN(c3nc4c(cc3F)c(=O)c(C(=O)O)cn4-c3ccc(F)cc3F)C[C@@H]12 (stereo partly drawn) | 23.8 µM (active)
5 | CN(C)CC[C@@H](c1ccc(Cl)cc1)c1ccccn1 | inactive
6 | O=C1N=C(O)CN1/N=C/c1ccc(-c2ccc([N+](=O)[O-])cc2)o1 | inactive
7 | C[C@](N)(Cc1ccc(O)cc1)C(=O)O | inactive
8 | CC(C(O)c1ccc(O)cc1)N1CCC(Cc2ccccc2)CC1 (stereo not drawn) | inactive
